We go through 20 molecules from PubChem BioAssay (EPA / NIEHS).

Structures are written as SMILES. Values joined by “and” are separate entries in the source; they are usually repeats but may differ in a detail not shown here. Identical values can stand only once. Active and inactive are the calls of the source. The calls were made as follows: active = hit-call score of the fitted dose curve at least 0.9, where 1 is the maximum; inactive = score below 0.9.

Read-out in one test: Monokine induced gamma interferon (MIG), CXCL9 (gene 4283)
The test can be described thus: BSK_SAg_MIG: BioMAP Diversity Plus: SAg Assay for Monokine induced gamma interferon (MIG) Biomarker Activity (AID 2283092). Particulars: primary human HUVEC with PBMC; actives raise or lower the signal. The method, boiled down:
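Values reflect bidirectional fitting of ELISA-measured MIG against DMSO vehicle, taken 24 h after dosing of a co-culture of human umbilical vein endothelial cells and peripheral blood mononuclear cells.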
`C=C(F)C(=O)OC(C(F)(F)F)C(F)(F)F`: the result was inactive.

In the case of `CC(C)Cc1ccc(C(C)C(=O)O)cc1` (centres undefined), the outcome was inactive.

On to `O=C(O)C(F)(F)OC(F)(F)C(F)(F)OC(F)(F)C(F)(F)C(F)(F)C(F)(F)F`, for which the outcome was inactive.

As to `CCCCCCCCCCCCS`, the outcome was inactive.

Turning to `C=C(C)C(N)=O`, the result was inactive.

Take `C[C@]12CC[C@@H]3c4ccc(O)cc4CC[C@H]3[C@@H]1CC[C@@H]2O`: the AC50 – broadly, the concentration giving half of the maximal activity seen – was 20 µM (active).

As to `Nc1ccc(N)c([N+](=O)[O-])c1`, the outcome was inactive.

`CC1(C)[C@H](C=C(Cl)Cl)[C@H]1C(=O)OCc1cccc(Oc2ccccc2)c1`: the outcome was inactive.

Take `CC/C(=C(\c1ccccc1)c1ccc(OCCN(C)C)cc1)c1ccccc1`: the half-maximal activity concentration (AC50) was 14.1 µM (active) and 11.3 µM (active).

In the case of `O=S1(=O)CC(Cl)(Cl)C(Cl)(Cl)C1`, the AC50 is 2.75 µM (active).

Turning to `CC=CC(=O)C1=C(C)C=CCC1(C)C`, the result was inactive.

As for `CC(=O)OCC=C(C)CCC=C(C)CCC=C(C)C`, the outcome was inactive.

As to `C=C1CC/C=C(\C)CC[C@@H]2[C@@H]1CC2(C)C`, the outcome was inactive.

Consider `OCCN1CCOCC1`, for which the result was inactive.

Turning to `C#C[C@]1(O)CC[C@H]2[C@@H]3CCc4cc(O)ccc4[C@H]3CC[C@@]21C`, the outcome was inactive.

As to `CCC(=O)OCC=Cc1ccccc1`, the outcome was inactive.

`c1ccc(Sc2ccccc2)cc1`: the half-maximal activity concentration (AC50) was 34.5 µM (active).

Take `CCCCOCCOCCO`: the result was inactive.

`CCOC(=O)C=Cc1ccccc1`: the outcome was inactive.

Turning to `O=C(c1ccc(OCCN2CCCCC2)cc1)c1c(-c2ccc(O)cc2)sc2cc(O)ccc12`, the AC50 was 34.7 µM (active).

Read-out in a further test: not listed separately
As to the kind of experiment: BSK_SAg_PBMCCytotoxicity: PBMC Cytotoxicity Assessment in the BioMAP Diversity Plus: SAg Assay (AID 2283093).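 Also: PBMC viability measured as Alamar Blue reduction fluorescence at 546/580 nm; fitted both ways against DMSO so a hit may be loss or gain of signal.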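 As to AC50: PBMC superantigen activated with SEB plus TSST-1 one hour after compound addition.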 The following applies: primary human HUVEC with PBMC. A digest of the protocol:
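Human umbilical vein endothelial cells co-cultured with PBMC; PBMC (75,000/well) pre-treated with compound 1 h, then activated with SEB and TSST-1 (20 ng/mL final each) for 90 h. Alamar Blue added 6 h, fluorescence 546/580 nm; bidirectional fit versus DMSO.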
As for `C=C(F)C(=O)OC(C(F)(F)F)C(F)(F)F`, the outcome was inactive.

`CC(C)Cc1ccc(C(C)C(=O)O)cc1` (centres undefined): the outcome was inactive.

As to `O=C(O)C(F)(F)OC(F)(F)C(F)(F)OC(F)(F)C(F)(F)C(F)(F)C(F)(F)F`, the outcome was inactive.

In the case of `CCCCCCCCCCCCS`, the result was inactive.

Regarding `C=C(C)C(N)=O`, the outcome was inactive.

Turning to `C[C@]12CC[C@@H]3c4ccc(O)cc4CC[C@H]3[C@@H]1CC[C@@H]2O`, the outcome was inactive.

As to `CC1(C)[C@H](C=C(Cl)Cl)[C@H]1C(=O)OCc1cccc(Oc2ccccc2)c1`, the result was inactive.

Consider `CC/C(=C(\c1ccccc1)c1ccc(OCCN(C)C)cc1)c1ccccc1`, for which the AC50 is 6.22 µM (active) and 6.86 µM (active).

Regarding `O=S1(=O)CC(Cl)(Cl)C(Cl)(Cl)C1`, the concentration at half-maximal activity (AC50) was 0.515 µM (active).

Consider `CC=CC(=O)C1=C(C)C=CCC1(C)C`, for which the result was inactive.

On to `CC(=O)OCC=C(C)CCC=C(C)CCC=C(C)C`, for which the outcome was inactive.

As for `C=C1CC/C=C(\C)CC[C@@H]2[C@@H]1CC2(C)C`, the AC50 was 20 µM (active).

Regarding `OCCN1CCOCC1`, the outcome was inactive.

For the molecule `C#C[C@]1(O)CC[C@H]2[C@@H]3CCc4cc(O)ccc4[C@H]3CC[C@@]21C`, the result was inactive.

`CCC(=O)OCC=Cc1ccccc1`: the result was inactive.

Regarding `c1ccc(Sc2ccccc2)cc1`, the half-maximal activity concentration (AC50) is 33.9 µM (active).

As for `CCCCOCCOCCO`, the result was inactive.

Regarding `CCOC(=O)C=Cc1ccccc1`, the outcome was inactive.

For the molecule `O=C(c1ccc(OCCN2CCCCC2)cc1)c1c(-c2ccc(O)cc2)sc2cc(O)ccc12`, the half-maximal activity concentration (AC50) is 26.2 µM (active).

Read-out in another test: Interleukin-8 (IL8), CXCL8 (gene 3576)
As to the kind of experiment: BSK_SAg_IL8: BioMAP Diversity Plus: SAg Assay for Interleukin-8 (IL8) Biomarker Activity (AID 2283094). Particulars: primary human HUVEC with PBMC; actives raise or lower the signal. The method, boiled down: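 In this co-culture of human umbilical vein endothelium with peripheral blood mononuclear cells, IL-8 is assayed by ELISA at 24 h. DMSO serves as baseline for bidirectional curve fitting.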
Regarding `C=C(F)C(=O)OC(C(F)(F)F)C(F)(F)F`, the outcome was inactive.

Turning to `CC(C)Cc1ccc(C(C)C(=O)O)cc1` (centres undefined), the result was inactive.

For `O=C(O)C(F)(F)OC(F)(F)C(F)(F)OC(F)(F)C(F)(F)C(F)(F)C(F)(F)F`, the outcome was inactive.

In the case of `CCCCCCCCCCCCS`, the result was inactive.

Take `C=C(C)C(N)=O`: the outcome was inactive.

On to `C[C@]12CC[C@@H]3c4ccc(O)cc4CC[C@H]3[C@@H]1CC[C@@H]2O`, for which the result was inactive.

`Nc1ccc(N)c([N+](=O)[O-])c1`: the outcome was inactive.

On to `CC1(C)[C@H](C=C(Cl)Cl)[C@H]1C(=O)OCc1cccc(Oc2ccccc2)c1`, for which the result was inactive.

On to `CC/C(=C(\c1ccccc1)c1ccc(OCCN(C)C)cc1)c1ccccc1`, for which the AC50 was 18.3 µM (active) and 7.16 µM (active).

With `O=S1(=O)CC(Cl)(Cl)C(Cl)(Cl)C1`, the AC50 is 0.337 µM (active).

In the case of `CC=CC(=O)C1=C(C)C=CCC1(C)C`, the AC50 was 0.016 µM (active).

For the molecule `CC(=O)OCC=C(C)CCC=C(C)CCC=C(C)C`, the outcome was inactive.

On to `C=C1CC/C=C(\C)CC[C@@H]2[C@@H]1CC2(C)C`, for which the half-maximal activity concentration (AC50) was 32.3 µM (active).

Consider `OCCN1CCOCC1`, for which the outcome was inactive.

`C#C[C@]1(O)CC[C@H]2[C@@H]3CCc4cc(O)ccc4[C@H]3CC[C@@]21C`: the result was inactive.

As for `CCC(=O)OCC=Cc1ccccc1`, the outcome was inactive.

In the case of `c1ccc(Sc2ccccc2)cc1`, the half-maximal activity concentration (AC50) was 20 µM (active).

As for `CCCCOCCOCCO`, the result was inactive.

In the case of `CCOC(=O)C=Cc1ccccc1`, the result was inactive.

Take `O=C(c1ccc(OCCN2CCCCC2)cc1)c1c(-c2ccc(O)cc2)sc2cc(O)ccc12`: the AC50 was 28.9 µM (active).

Read-out in another test: not listed separately
As to the kind of experiment: BSK_SAg_Proliferation: Cell Proliferation Assessment in the BioMAP Diversity Plus: SAg Assay (AID 2283095).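 Also: relative cell number as total protein by SRB absorbance in sub-confluent culture.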 The following applies: primary human HUVEC with PBMC. The method, boiled down: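 Readout is SRB-stained protein (560 nm) in a primary human HUVEC and PBMC co-culture; sub-confluent cultures are read at 96 h. Activity is fitted bidirectionally using DMSO as baseline.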
With `C=C(F)C(=O)OC(C(F)(F)F)C(F)(F)F`, the result was inactive.

Regarding `CC(C)Cc1ccc(C(C)C(=O)O)cc1` (centres undefined), the outcome was inactive.

In the case of `O=C(O)C(F)(F)OC(F)(F)C(F)(F)OC(F)(F)C(F)(F)C(F)(F)C(F)(F)F`, the outcome was inactive.

Turning to `CCCCCCCCCCCCS`, the AC50 was 20 µM (active).

For the molecule `C=C(C)C(N)=O`, the outcome was inactive.

Turning to `C[C@]12CC[C@@H]3c4ccc(O)cc4CC[C@H]3[C@@H]1CC[C@@H]2O`, the AC50 is 13.5 µM (active).

As to `Nc1ccc(N)c([N+](=O)[O-])c1`, the outcome was inactive.

Turning to `CC1(C)[C@H](C=C(Cl)Cl)[C@H]1C(=O)OCc1cccc(Oc2ccccc2)c1`, the result was inactive.

In the case of `CC/C(=C(\c1ccccc1)c1ccc(OCCN(C)C)cc1)c1ccccc1`, the AC50 is 4.55 µM (active) and 5.13 µM (active).

`O=S1(=O)CC(Cl)(Cl)C(Cl)(Cl)C1`: the concentration at half-maximal activity (AC50) is 0.0797 µM (active).

Regarding `CC=CC(=O)C1=C(C)C=CCC1(C)C`, the result was inactive.

For `CC(=O)OCC=C(C)CCC=C(C)CCC=C(C)C`, the result was inactive.

As for `C=C1CC/C=C(\C)CC[C@@H]2[C@@H]1CC2(C)C`, the half-maximal activity concentration (AC50) is 22.8 µM (active).

On to `OCCN1CCOCC1`, for which the outcome was inactive.

For `C#C[C@]1(O)CC[C@H]2[C@@H]3CCc4cc(O)ccc4[C@H]3CC[C@@]21C`, the half-maximal activity concentration (AC50) is 5.51 µM (active).

As to `CCC(=O)OCC=Cc1ccccc1`, the result was inactive.

Turning to `c1ccc(Sc2ccccc2)cc1`, the concentration at half-maximal activity (AC50) was 34 µM (active).

`CCCCOCCOCCO`: the outcome was inactive.

Take `CCOC(=O)C=Cc1ccccc1`: the result was inactive.

For `O=C(c1ccc(OCCN2CCCCC2)cc1)c1c(-c2ccc(O)cc2)sc2cc(O)ccc12`, the concentration at half-maximal activity (AC50) was 14.6 µM (active).
